Shown is part of a subset that was picked to be rich in hits.
RVFV N-RNA FP – RVFV nucleocapsid-RNA interaction inhibition; P21700; RVFV N-RNA binding, fluorescence polarization; hits give low values; % bound, % (no concentration beside the values); actives 0.1% (n = 20,000); AID 651828; in the data active = % bound below about 75%
Target sequence (P21700 whole entry, looked up): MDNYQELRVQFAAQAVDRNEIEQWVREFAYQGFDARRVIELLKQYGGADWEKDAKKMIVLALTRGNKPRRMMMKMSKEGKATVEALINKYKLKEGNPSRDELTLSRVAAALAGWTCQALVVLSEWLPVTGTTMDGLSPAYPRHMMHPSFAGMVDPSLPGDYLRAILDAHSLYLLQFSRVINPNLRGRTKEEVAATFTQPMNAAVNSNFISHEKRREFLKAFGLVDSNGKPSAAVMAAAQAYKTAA
* = called active by the depositor.

SMILES | RVFV N-RNA FP
COc1ccc(Cc2nnc(Nc3ccc(Cl)cc3Cl)o2)cc1OC | 98.6
O=c1ccc(-c2cccs2)nn1Cc1ccccc1 | 92.6
CC(=O)Nc1cccc(-n2nnc(SCC(=O)c3ccc4c(c3)OCCCO4)n2)c1 | 96.3
CCCC(=O)ON1C(=O)c2cccc3cccc(c23)C1=O | 98.1
Cc1cc(=O)oc2c1c(C)nn2CCO | 111.6
O=C(CC1C(=O)NC2CCCCC2N1C(=O)Nc1cccc(Cl)c1)Nc1ccc2c(c1)OCO2 (configuration not stated) | 94.2
CCOC(=O)/C(C#N)=C/N1CCCC1c1cccs1 (configuration not stated) | 92.4
Cc1nnc(C)n1N1C(=O)c2cccc3cccc(c23)C1=O | 88.3
CSCc1nnc(NC(=O)c2ccc(S(=O)(=O)N(C)Cc3ccccc3)cc2)o1 | 97.4
Cc1cc2c(=O)n(CC(=O)Nc3ccccc3)cnc2s1 | 97.3
COc1ccc2cc(Br)ccc2c1CC(=O)N1CCOCC1 | 94.3
CNC(=O)Nc1cn(C)c2ccccc12 | 105.3
COc1ccc(O)cc1 | 99.2
CCCCN1C(=O)SC(Nc2cccc(C)c2)C1=O (configuration not stated) | 98.8
O=C(N/N=C/c1ccc(OC2CSC2)cc1)c1ccncc1 | 103.7
Cc1ccc(N2CCN(C(=O)N3CCCCCC3)CC2)cc1Cl | 81.0
O=S(=O)(c1cccc(F)c1)N1CCN(c2nc3ccc(Cl)cc3s2)CC1 | 101.5
COc1c(F)c(F)c(C(=O)Nc2ccc(N3CCN(S(C)(=O)=O)CC3)cc2)c(F)c1F | 94.0
NC(=O)Cn1c(=O)c2ccc(Cl)cc2n2nncc12 | 94.8
O=c1[nH][nH]c2nnc(-c3c(-c4ccccc4)nn4ccccc34)cc12 | 100.6
CCN(CC)Cc1c(O)ccc2c1O/C(=C\c1ccccc1Cl)C2=O | 50.7*
CCOC(=O)/C(C#N)=C/c1ccc(-c2cccs2)s1 | 18.8*
CCC1N(c2ccccc2)CCN1c1ccccc1 | 81.9
S=c1[nH]ncn1-c1ccccc1 | 94.6
O=C(Nc1ccc2c(c1)oc1ccccc12)c1cccc(N2C(=O)CCC2=O)c1 | 108.4
SMILES | RVFV N-RNA FP
CCCNC(=S)N1CCN(S(=O)(=O)c2ccc(OC)c(OC)c2)CC1 | 92.3
OC(CON=C1c2ccccc2-c2ccccc21)CN1CCN(c2ccccn2)CC1 (configuration not stated) | 93.5
CC(C)(C)c1ccc(C(=O)n2cc(Br)cn2)cc1 | 89.7
Nc1noc2c1C(c1ccc(F)c(Oc3ccccc3)c1)C1=C2CCCC1=O (configuration not stated) | 90.2
O=C1Nc2ccccc2/C1=C\c1c(Cl)[nH]c2ccccc12 | 103.1
COc1ccc(C2=CC(=O)C=CC2=O)cc1 | 52.0*
CC1(C)CC2CC(C)(CN2Cc2c(O)ccc3cc(-c4ccccn4)c(=O)oc23)C1 (configuration not stated) | 100.5
CCCCN1Cc2c(sc3c2CCCC3)N(C(C)=O)C1 | 91.3
CCNc1ncnc2c1nnn2CC | 90.0
Cc1cc(=S)cc(C)n1C | 99.0
O=C(Nc1ccc(I)cn1)c1ccc(-c2ccc(Cl)cc2)o1 | 97.0
O=c1c(-c2cccc(C(F)(F)F)c2)[n+]([O-])c2ccccc2n1O | 75.7
C=C(C)CN(CC)Cc1ccc(C(=O)OC)cc1 | 100.0
Nc1c(C(=O)OCC2CCCO2)c2nc3ccccc3nc2n1-c1ccc2c(c1)OCO2 (configuration not stated) | 98.4
O=C1C=C(O)c2cccc3cccc1c23 | 45.2*
N#CSCCCOc1ccc(Cl)cc1 | 98.8
Cc1cccc(C2N(Cc3ccccc3)CCCN2Cc2ccccc2)n1 | 96.4
CCC(C)N(C(=O)/C=C/c1cccs1)C(C)CC (configuration not stated) | 89.6
CCOC(=O)c1c(C)[nH]c(/C=C2\C(=O)Nc3ccccc32)c1C | 12.2*
COc1ccc(CCNC(=O)c2ccc(N(C)S(C)(=O)=O)cc2)cc1 | 104.1
O=C(N/N=C/c1cn(-c2ccccc2)nc1-c1cccs1)c1cccs1 | 87.1
COC(=O)c1sccc1NC(=O)c1ccc2nonc2c1 | 95.3
OC(CSc1ccc(F)cc1)CN1CCN(c2ccc(C(F)(F)F)cn2)CC1 (configuration not stated) | 101.1
CC1(C)Cc2c(sc3nc(Nc4ccccc4)[nH]c(=O)c23)CO1 | 103.3
CC(C)(C)c1cc(N=O)cc(C(C)(C)C)c1O | 105.4
SMILES | RVFV N-RNA FP
CCN(CC)CCNC(=O)c1c(C)[nH]c(/C=C2\C(=O)Nc3ccc(Cl)cc32)c1C | 109.2
C#CCn1c(=NC(=O)CC)sc2ccccc21 | 101.6
N#CCCn1cc(C(=O)N(c2ccccc2)c2ccccc2)c(-c2ccccc2)n1 | 99.7
N#CC(C#N)=Cc1ccc(-c2cccs2)s1 | 86.2
Cc1cc2oc(=O)cc(-c3cc4ccccc4o3)c2cc1OCC(N)=O | 90.9
CCN(CC)Cc1c(O)ccc2cc(-c3ccc(OC)c(OC)c3)c(=O)oc12 | 92.8
CNC(=S)NNc1nc(N2CCCC2)nc(N2CCCC2)n1 | 93.4
O=C(CSc1nccc(=O)[nH]1)c1ccc(Br)cc1 | 98.1
COc1ccc(S(=O)(=O)NCc2cn3cccc(C)c3n2)cc1OC | 89.0
COC(=O)c1cc(-c2ccc(OC)cc2)n[nH]1 | 89.0
O=C1/C(=C/c2ccccc2)Oc2c1ccc(O)c2CN1CCCC1 | 106.2

Screens deposited in PubChem BioAssay by ICCB-Longwood Screening Facility, Harvard Medical School.
